Screening data: PubChem, The Scripps Research Institute Molecular Screening Center
Compounds with a hit are over-represented: about 4.1% of the library has one in this group of screens.
hcDAF-12 act = activates DAF-12 receptor from parasite H. contortus. HEK293 hcDAF-12 lit1-tk-luc reporter, luminescence; 0% DMSO, 100% Δ7-dafachronic acid. hit rate 1.4% among 370,000. AID 652067. activation, % at 6.8 µM;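 active means activation above the mean of all tested compounds plus 3 SD, cut at about 5.5% in these data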;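 further: 100% = response to 3 µM Δ7-dafachronic acid high control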
ssDAF12 agonist = activators of S. stercoralis DAF-12 nuclear receptor; hit rate 1% among 370,000; AID 652126; HEK293 ssDAF-12/GRIP1 lit1-tk-luc reporter, luminescence; % of 3 µM dafachronic acid response; activation, % at 6.8 µM;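 active means activation above the mean over all tested compounds plus 3 SD, cut at about 0.9% in these data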;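 further: 0% = DMSO-only wells and 100% = 3 µM delta7-dafachronic acid wells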
DAX1 inh-1 = DAX1 (NR0B1) inhibition, primary screen. hit rate 1.1% among 370,000. HEK293T StAR-luciferase reporter, SF-1/DAX-1 repression relief. inhibition, % at 6.8 µM. AID 652010;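 active means inhibition above the mean over all tested compounds plus 3 SD, cut at about 3.6% in these data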;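 further: 0% = DAX-1 cells with DMSO and 100% = cells lacking DAX-1 with DMSO; higher inhibition means more luminescence from relief of DAX-1 repression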
DAX1 inh-2 = inhibitors of human orphan nuclear receptor DAX1 (NR0B1). P51843. HEK293 Gal4-DAX1 luciferase reporter, luminescence. hit rate 0.99% among 340,000. inhibition, % at 6.75 µM;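 active means inhibition above the mean over all tested compounds plus 3 SD, cut at about 4.2% in these data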;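 further: 0% = DAX1-transfected cells with DMSO and 100% = empty-vector control cells with DMSO; inhibition shows as a rise in luminescence from relieved DAX1 repression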
Target sequence (P51843 207-470 limits assumed): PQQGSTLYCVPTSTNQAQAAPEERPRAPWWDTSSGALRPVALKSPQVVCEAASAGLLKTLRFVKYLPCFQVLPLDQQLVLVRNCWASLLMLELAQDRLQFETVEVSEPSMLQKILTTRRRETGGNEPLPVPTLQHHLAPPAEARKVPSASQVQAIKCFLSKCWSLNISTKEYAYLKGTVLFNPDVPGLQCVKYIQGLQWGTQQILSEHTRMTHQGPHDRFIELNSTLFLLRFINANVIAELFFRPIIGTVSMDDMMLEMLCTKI
hgDAF-12 ag = activates the H. glycines DAF-12 receptor ligand-binding domain. activation, % at 6.8 µM. HEK293 GAL4-hgDAF12 UAS-luciferase reporter, agonist luminescence; normalized to butyrate control. AID 687014. hit rate 1.8% among 370,000;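 active means activation above a cutoff set at the mean of all screened compounds plus 3 SD, cut at about 10% in these data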;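 further: 0% = DMSO wells and 100% = sodium butyrate wells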
Numbers without * were called inactive; nt = not tested or not shown.

SMILES	hcDAF-12 act	ssDAF12 agonist	DAX1 inh-1	DAX1 inh-2	hgDAF-12 ag
O=C(O)c1cc2ccccc2n1C1CCN(Cc2ccccc2)CC1	-3	-1	-1	nt	2
N#Cc1ccc2nc(-c3ccc(CN4CCC(n5c(=O)[nH]c6cc(Cl)ccc65)CC4)cc3)c(-c3ccccc3)nc2c1	-3	-2	-2	nt	0
O=C(NCCN1CCC2(CC1)C(=O)NCN2c1ccccc1)c1ccc(OC(F)(F)F)cc1	2	-1	-1	nt	-1
COc1ccc(-c2nn(CCC#N)cc2C(=O)Nc2ccccc2Br)cc1	-1	-2	0	-2	0
O=c1[nH]c(=S)n(C2CC2)c(O)c1C=NCC1CCCO1 (stereo unspecified)	-1	-2	0	0	-1
S=P(c1ccccc1)(c1ccccc1)c1cnc2ccccn12	-1	-2	nt	nt	0
NC(Cc1ccccc1)c1nc2ccccc2[nH]1 (stereo unspecified)	2	0	0	2	1
COc1ccc2cc(C(=O)C3CCCN(C4CCOCC4)C3)ccc2c1 (stereo unspecified)	3	-2	4.4*	1	-3
CSc1nc(Cl)c(Br)c(N2CC2)n1	0	-1	1	4.6*	-2
CCC(=Nc1cccc(C(F)(F)F)c1)c1c(O)n(C)c(=O)n(C)c1=O	0	-1	0	4.5*	0
CC[C@H](C(N)=O)N1CCCC1=O	-3	-1	0	nt	1
CN(C(=O)Oc1ccc(C(C)(C)C)cc1)c1ccccc1	-2	-1	0	0	11*
CCN(CC)c1ccc(/C=C2\C(=O)NC(=S)N(C)C2=O)o1	2	0	2	7.5*	8
Cc1ccc(N2C(=O)/C(=C/N3CCN(C(=O)c4ccco4)CC3)C(=O)NC2=S)cc1C	0	-1	0	1	0
CCOc1cc(/C=C2\C(=O)NC(=O)N(C)C2=O)cc([N+](=O)[O-])c1O	0	-2	0	13*	4
Clc1ccc2[nH]c3c(c2c1)CCNC3	-2	0.9*	0	3	1
c1cncc(-c2ccc3n2Cc2cnnn2-c2ccccc2-3)c1	-3	-2	-1	nt	2
CC1(C)CN=C(NCc2ccccc2)S1	-1	-1	0	1	0
CC(=O)O[C@@]12CO[C@@H]1C[C@H](O)[C@@]1(C)C(=O)[C@H](O)C3=C(C)[C@@H](O)C[C@@](O)([C@@H](OC(=O)c4ccccc4)C12)C3(C)C (stereo partly specified)	0	-1	1	4.3*	1
CCN(CC)P(c1n(C)cc[n+]1C)N(CC)CC	-1	-1	0	6.2*	0
Cc1cc(C(=O)Nc2ccc3c(c2)OCCO3)nn1C(C)(C)C	2	0	1	5.7*	7
C1=C(c2c[nH]c3ccccc23)CCN(Cc2ccccc2)C1	-2	-1	-2	-4	-6
CC(C)(C)OC(=O)NCCCCC(N)[P+](=O)O (stereo unspecified)	-4	0	0	nt	0
O=C1NC(=S)N(c2ccc(Br)cc2)C(=O)/C1=C/N1CCN(C(=O)c2ccco2)CC1	1	-1	0	4.7*	1
O=c1[nH]c(=O)n(-c2ccc(Br)cc2)c(O)c1C=NCCN1CCCCC1	0	-1	1	6.4*	1
SMILES	hcDAF-12 act	ssDAF12 agonist	DAX1 inh-1	DAX1 inh-2	hgDAF-12 ag
Cc1cc(C(=O)Nc2ccccc2)nn1C(C)(C)C	2	-1	1	3	5
O=C(Nc1nccs1)C(Cl)(Cl)Cl	0	-1	2	1	0
O=c1[nH]c(=S)n(Cc2ccc(F)cc2)c(O)c1C=NCC1CCCO1 (stereo unspecified)	-2	-1	-1	6.2*	2
COCCNC(=O)CN1C(=O)CN=C(c2ccccc2)c2ccccc21	-1	-1	0	4.5*	2
Cc1cc(N2CCNC[C@@H]2C)ccc1N1CC[C@@H](O)C1	1	-1	-1	nt	-4
CC12CC[C@H]3[C@@H](CCC4(O)C[C@H](O)CCC34/C=N/NC(=O)c3ccccc3F)C1(O)CCC2C1=CC(=O)OC1 (stereo partly specified)	4	-1	0	1	6
COc1ccc2c3c([nH]c2c1)[C@H](C=C(C)C)N1C(=O)[C@@H]2CCCN2C(=O)[C@@H]1C3	-1	-1	-2	nt	-2
CCn1c(=O)cc(OCC(=O)N2CCC3(CC2)OCCO3)c2ccccc21	1	-1	1	4.4*	0
COc1cc2c(cc1OC)C13CCN4CC5=CCOC(CC(=O)O)C(C5CC41)C3N2 (stereo unspecified)	1	-1	0	5.7*	2
COc1ccc(C)cc1NC(=O)N1CCC2(CC1)OCCO2	0	-1	0	0	-2
Nc1ccc(Cl)c(Cl)c1	0	1.1*	0	0	2
COc1ccc(CN2Cc3cc(-c4ccccc4)ccc3-n3nncc3C2)cc1	-1	-1	-1	nt	3
O=C(O)[C@H]1NC[C@H]2C[C@H]21	-1	0	0	4.8*	2
Cc1ccc(N2Cc3ccccc3-n3nncc3C2)cc1	-2	-1	-1	nt	1
C[C@]12CC[C@H](O)C[C@H]1CC[C@@H]1[C@@H]2CC[C@]2(C)C(=O)CC[C@@H]12	0	-1	1	4.3*	0
Cc1ccc(/C=C2\C(=O)NC(=S)N(c3ccc(F)cc3)C2=O)s1	4	0	4.0*	0	7
COc1ccc2nc(-c3ccc(CN4CCC(n5nnc6ccccc65)CC4)cc3)c(-c3ccccc3)nc2c1	-3	-2	-3	nt	-2
COc1ccc(-c2nn(CCC#N)cc2C(=O)Nc2ccccc2Br)cc1[N+](=O)[O-]	-2	-2	0	4.9*	0
Cc1cccc(-n2c(O)c(C=NCCN3CCCCC3)c(=O)[nH]c2=O)c1	-2	-1	-1	0	-1
O=C(Nc1ccc(Cl)cc1)Nc1nccs1	2	0	-2	-1	11*
O=C1OC(c2ccc(Cl)cc2)=N/C1=C\N1CC2CC(C1)c1cccc(=O)n1C2 (stereo unspecified)	-1	1.6*	0	2	5
Cc1cccc2nc(-c3ccccc3)c(-c3ccc(CN4CCC(n5c(=O)[nH]c6cc(Cl)ccc65)CC4)cc3)nc12	-1	-1	-1	nt	-1
N#CC1=C(N)Oc2c(c(=O)sc3ccccc23)C1c1cccnc1 (stereo unspecified)	0	-2	4.1*	-1	0
CC(=O)N1c2ccccc2C(c2ccccc2)=NCC1C(=O)NCc1ccccc1 (stereo unspecified)	-2	-1	0	nt	-1
COc1cc(C(=O)N2C[C@H]3C[C@@H](C2)c2cccc(=O)n2C3)cc(OC)c1OC	-1	0	0	4.9*	1
CSC(=Nc1ccccc1)c1c(O)n(C)c(=O)n(C)c1=O	5.7*	-1	0	0	4
CC[C@H](C)[C@@H]1OC(=O)[C@H](C(C)C)N(C)C(=O)[C@H](C(C)C)NC(=O)[C@@H](C)[C@@H](CCCC#CBr)OC(=O)[C@H](C(C)C)N(C)C(=O)C2CCCN2C1=O (stereo partly specified)	-2	-2	nt	nt	-3
